Among the data in PubChem BioAssay (NCI) are growth values, retold here.

This is part of a sample that, as a whole, favours compounds with a hit. Of some 83,000 tested, about 20% had one in any assay.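 The endpoint reported here, percent growth, reads 100 for growth as untreated, 0 for no net growth and -100 for all cells dead.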 Unmarked numbers belong to inactive results. Activity calls are given as the source filed them. How the source made its calls: active means growth percent below 10; inactive means the rest.

Holding throughout (assay): NCI-60 one-dose screen, 48 h (100 = growth as untreated, 0 = no growth, -100 = all killed)
What all share (conditions): 10 µM unless noted

For test [1], the system named is SK-MEL-2 melanoma.
Test [2] relates to EKVX NSCLC.
Test [3] relates to SN12C renal.
Test [4] concerns UO-31 renal.
For test [5], the system named is TK-10 renal.
For test [6], the system named is ACHN renal.
In test [7] the test system is CAKI-1 renal.
Test [8] concerns A498 renal.
The test system of test [9] is CCRF-CEM leukemia.
The test system of test [10] is MOLT-4 leukemia.
Test [11] has as its system RPMI-8226 leukemia.
Test [12] has as its system OVCAR-8 ovarian.
The test system of test [13] is OVCAR-5 ovarian.
For test [14], the system named is OVCAR-4 ovarian.
The subject of test [15] is SK-OV-3 ovarian.
For test [16], the system named is IGROV1 ovarian.
The subject of test [17] is OVCAR-3 ovarian.
The subject of test [18] is HS 578T breast.
The test system of test [19] is NCI/ADR-RES ovarian.

Regarding `Cc1oc(-c2ccc(Cl)cc2Cl)cc1C(=O)Nc1nccs1`, the growth in [1] was 102%; in test [2] it was 70.7%; in [3] it was 78.3%; in [4], 82%; in test [5] it was 103%; in [6], 62.5%. Also, the growth in test [7] was 78.1%; in [8], 102%; in test [9] it was 89%; in test [10], 94%; in test [11] it was 98.4%; in test [12], 80%. Also, the growth in [13] is 83.1%; in test [14], 7.78% (active); in [15] it was 89.8%; in test [16] it was 81.6%; in test [17], 101%; in [18], 77.1%. In addition, the growth in test [19] was 89.6%.
On to `COc1ccc(-c2cc(C(=O)N=Nc3c(O)[nH]c4ccc(Br)cc34)no2)cc1`, for which the growth is 97.6% in test [1]; 94.4% in test [2]; 93.6% in test [3]; 77.6% in [4]; 124% in [5]; 98.2% in test [6]. The growth was 84.1% in test [7]; 99.6% in test [8]; 102% in test [9]; 101% in test [10]; 107% in test [11]; 99.8% in test [12]. Further, the growth in test [13] was 99.8%; in test [14], 103%; in [15], 95.2%; in [16], 100%; in test [17], 108%; in test [18] it was 95.7%. In addition, the growth in [19] was 97.4%.
Regarding `O=C1/C(=C/c2cn(-c3ccccc3)nc2-c2ccccc2)SC(=S)N1CCc1ccccc1`, the growth in test [1] is 108%; in [2], 96.6%; in [3], 98.6%; in [4] it was 88.5%; in [5], 106%; in test [6] it was 104%. Moreover, the growth was 85.2% in test [7]; 95.7% in [8]; 102% in test [9]; 99.4% in test [10]; 102% in test [11]; 105% in test [12]. The growth is 107% in [13]; 109% in [15]; 108% in [16]; 107% in test [17]; 104% in test [18]; 107% in [19].
For `Cc1nc2ccccc2n1C(=O)C[C@@H]1NC(=S)NC1=O`, the growth in test [1] is 113%; in [2], 93.6%; in test [3] it was 103%; in test [4] it was 78.3%; in test [5], 90.9%; in [6] it was 96.5%. Further, the growth is 91.5% in test [7]; 94.9% in [8]; 109% in test [9]; 100% in test [10]; 111% in test [11]; 93.6% in test [12]. For the same compound, the growth in test [13] is 85.6%; in [14], 101%; in [15] it was 100%; in [16], 94.8%; in test [17], 108%; in [18], 104%. Moreover, the growth in test [19] is 101%.
With `O=C(N/N=C/c1c[nH]c2ccccc12)c1cc(-c2ccccc2)on1`, the growth in [1] is 101%; in test [2] it was 87.9%; in [3] it was 92.3%; in [4] it was 60.7%; in test [5], 125%; in test [6] it was 87.6%. Moreover, the growth was 69.7% in test [7]; 78.6% in [8]; 46.1% in test [9]; 69.5% in test [10]; 90% in [11]; 102% in [12]. For the same compound, the growth in test [13] was 97.5%; in test [15], 91%; in test [16], 87.2%; in test [17], 103%; in test [18] it was 94.4%; in test [19] it was 84.3%.
Take `C[n+]1ccccc1/C=C/c1ccc2cccc(O)c2n1`: the growth in test [1] is 103%; in [2] it was 32%; in test [3] it was 91.8%; in test [4], 57.9%; in [5] it was 109%; in [6], 102%. Further, the growth was 57.3% in [7]; 63.9% in test [8]; 103% in test [9]; 95.2% in test [10]; 105% in test [11]; 100% in test [12]. In addition, the growth in [14] was 112%; in test [15], 39.1%; in test [16] it was 105%; in test [17], 112%; in test [18] it was 108%; in [19], 109%.
For the compound `CCCN1CCN(c2ccc3nc(-c4ccc5nc(-c6ccc(OCC)cc6)[nH]c5c4)[nH]c3c2)CC1`, the growth was 78.9% in test [1]; 59.1% in [2]; 61.2% in test [3]; 87.2% in [4]; 69% in [5]; 34.6% in [6]. Besides, the growth in test [7] was 49.3%; in test [8], 65.6%; in test [9], -32.4% (active); in test [10], -0.259% (active); in test [11] it was -38.8% (active); in test [12], 0.816% (active). The growth is 62% in test [13]; 67.7% in test [15]; -83.5% (active) in [17]; 70.4% in [18]; 41.7% in test [19].
For `COc1cc(/C=C/C(=O)c2ccc(O)c(CN3CCN(c4cc5c(cc4F)c(=O)c(C(=O)O)cn5C4CC4)CC3)c2)cc(OC)c1OC`, the growth is 66.2% in test [1]; 49.4% in [2]; 38.2% in [3]; 47.4% in test [4]; 107% in [5]; 46.1% in test [6]. Moreover, the growth in [7] was 54.7%; in test [8], 93%; in [9], 9.83% (active); in test [10], 33.3%; in test [11] it was -3.9% (active); in [12], 30.8%. Further, the growth in test [13] was 65.5%; in [14] it was 49.8%; in test [15], 89.2%; in test [16], 55%; in [17], 14%; in [19] it was 54.6%.
As for `COc1cccc(-c2nc3sccn3c2-c2ccnc(NCCCNS(=O)(=O)c3cccc(F)c3)c2)c1`, the growth in [1] was 7.47% (active); in [2], 31%; in [3], 28.5%; in [4], 11.4%; in test [5], 61.1%; in test [6], 20.7%. Moreover, the growth in test [7] was 19.7%; in test [8] it was 64.4%; in test [9], 9.96% (active); in [10], 3.29% (active); in test [11] it was -19.9% (active); in test [12], 14.4%. Also, the growth was 59.4% in test [13]; 20.2% in test [14]; 54.3% in test [15]; 27.7% in test [16]; 39.6% in [17]; 57.7% in test [18]. Moreover, the growth in [19] was 4.88% (active).
Regarding `C=CC(=O)Nc1cccc(-c2nc(SC)nc(Nc3cccc(OC)c3)c2C#N)c1`, the growth was 71.2% in [1]; 72% in test [2]; 44.6% in [3]; 42.3% in test [4]; 78.9% in test [5]; 45.7% in [6]. Also, the growth in [7] was 44.9%; in test [8], 9.73% (active); in test [9] it was 57.5%; in test [10] it was 39.5%; in test [11] it was 40%; in test [12] it was 42%. Moreover, the growth in test [13] is 103%; in test [14], 62.5%; in test [16] it was 65.9%; in test [17], 52.1%; in test [18], 49.3%; in test [19], 49.2%.
For `CC(C)(O)c1cn(CCCCN2C(=O)C(=O)c3ccccc32)nn1`, the growth in [1] is 101%; in test [2] it was 93.7%; in test [3], 102%; in [4], 82.7%; in [5], 108%; in [6], 104%. Moreover, the growth was 93.9% in test [7]; 71.7% in [8]; 101% in test [9]; 94.6% in test [10]; 95.9% in [11]; 102% in test [12]. Further, the growth in test [13] is 96.4%; in test [14], 96.5%; in test [15], 95.7%; in test [16] it was 102%; in test [17], 109%; in [19] it was 99.9%.
Regarding `COc1cccc(-c2nc3sccn3c2-c2ccnc(NCCNS(=O)(=O)c3ccc(F)cc3)c2)c1`, the growth is 21.3% in [1]; 28.2% in [2]; 27.1% in test [3]; 16.7% in test [4]; 46.5% in test [5]; 13% in [6]. In addition, the growth in [7] is 18.4%; in test [8] it was 18.2%; in test [9], 14.2%; in [10], 7.99% (active); in test [11], -14.1% (active); in test [12], 20.1%. The growth was 49.3% in test [13]; 22.3% in test [14]; 43.7% in [15]; 28.6% in test [16]; 42% in [17]; 52.4% in [18]. For the same compound, in test [19], the growth was 10.7%.
